The values that follow come from the supplement of paper PMC4371806.

For the assay, the system named is Escherichia coli BW25113. Put plainly: plate-normalized OD600 growth (mean of duplicates) (OD600 (normalized)); higher = more growth (less inhibition). The settings on record: 10 µM. As to the method: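 E. coli BW25113 in LB (100 µl, 96-well, no shaking) was exposed to 10 µM of each compound (here the ChemBridge subset of a ~30,000-member library) and grown at 37°C for 24 h or 15°C for 48 h, in duplicate. Growth was read as OD600 and the duplicate ODs were normalized across screening plates to correct plate-to-plate variation.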

The full ranking holds about 1,600 compounds; the median of “plate-normalized OD600 growth (mean of duplicates)” is about 0.31, and the lowest 2% start at about 0.23. What follows is part of a selection rich in the lowest values, with near analogues and random picks from the rest.

Consider `Cc1cc(C)c(C2C(C#N)=C(N)Oc3n[nH]c(C)c32)c(C)c1` (configuration not stated), for which the “plate-normalized OD600 growth” value by setting is: (temperature: 15°C, 48 h) 0.218; (temperature: 37°C, 24 h) 0.621.

For `CC(=O)NC(Cc1ccccc1)Cc1ccccc1`, the “plate-normalized OD600 growth” value by setting is: (temperature: 15°C, 48 h) 0.248; (temperature: 37°C, 24 h) 0.608.

As to `Cc1[nH]nc2c1C(c1ccccc1I)C(C#N)=C(N)O2` (configuration not stated), the “plate-normalized OD600 growth” value came out at 0.233 (temperature: 15°C, 48 h) and 0.613 (temperature: 37°C, 24 h).

Turning to `Cc1ccc(NC(=O)c2c(O)c3ccccc3[nH]c2=O)c(C)c1`, the “plate-normalized OD600 growth” value (temperature: 15°C, 48 h) turned out to be 0.27 and the “plate-normalized OD600 growth” value (temperature: 37°C, 24 h) is 0.648.

In the case of `CCCc1noc2c1C(=O)CC(C)(C)C2`, the “plate-normalized OD600 growth” value turned out to be 0.261 (temperature: 15°C, 48 h) and 0.622 (temperature: 37°C, 24 h).

As to `CC(=O)NC(C)(CC(=O)c1ccccc1)c1ccccc1` (configuration not stated), the “plate-normalized OD600 growth” value (temperature: 15°C, 48 h) turned out to be 0.227 and the “plate-normalized OD600 growth” value (temperature: 37°C, 24 h) stood at 0.639.

As to `CCN(CCN(C)C)C1CCCCCC1`, the “plate-normalized OD600 growth” value turned out to be 0.26 (temperature: 15°C, 48 h) and 0.618 (temperature: 37°C, 24 h).

Consider `COc1ccc(-c2cc(=O)n(CCC#N)[nH]2)cc1`, for which the “plate-normalized OD600 growth” value turned out to be 0.266 (temperature: 15°C, 48 h) and 0.622 (temperature: 37°C, 24 h).

As for `COc1ccc(C(C)=O)cc1Cc1c(O)nc(SC)[nH]c1=O`, the “plate-normalized OD600 growth” value runs as follows: (temperature: 15°C, 48 h) 0.247; (temperature: 37°C, 24 h) 0.629.

For the compound `C=CCNc1nc(-c2ccncc2)cs1`, the “plate-normalized OD600 growth” value is 0.236 (temperature: 15°C, 48 h) and 0.589 (temperature: 37°C, 24 h).

Consider `CC(c1ccccc1)N1CCC(=O)C2=C1CCCC2` (configuration not stated), for which the “plate-normalized OD600 growth” value is, setting by setting: (temperature: 15°C, 48 h) 0.241; (temperature: 37°C, 24 h) 0.604.

For the compound `O=C(O)c1ccc(NS(=O)(=O)c2cccc(C(=O)Nc3ccccc3)c2)cc1`, the “plate-normalized OD600 growth” value runs as follows: (temperature: 15°C, 48 h) 0.245; (temperature: 37°C, 24 h) 0.603.

Regarding `O=C(Nc1ccncc1)c1ccc(Cl)cc1Cl`, the “plate-normalized OD600 growth” value runs as follows: (temperature: 15°C, 48 h) 0.263; (temperature: 37°C, 24 h) 0.623.

On to `COc1ccc(CNCCC2CCOC(C)(C)C2)cc1` (configuration not stated), for which the “plate-normalized OD600 growth” value by setting is: (temperature: 15°C, 48 h) 0.263; (temperature: 37°C, 24 h) 0.65.

Take `Cc1nonc1NC(=O)Nc1ccncc1`: the “plate-normalized OD600 growth” value (temperature: 15°C, 48 h) came to 0.18 and the “plate-normalized OD600 growth” value (temperature: 37°C, 24 h) was determined as 0.615.

Consider `c1ccc(CCN2CCC(N3CCOCC3)CC2)cc1`, for which the “plate-normalized OD600 growth” value (temperature: 15°C, 48 h) stood at 0.239 and the “plate-normalized OD600 growth” value (temperature: 37°C, 24 h) was found to be 0.618.

Take `COc1ccccc1NS(=O)(=O)c1ccc(Cl)cc1`: the “plate-normalized OD600 growth” value (temperature: 15°C, 48 h) worked out at 0.256 and the “plate-normalized OD600 growth” value (temperature: 37°C, 24 h) is 0.651.

On to `O=[N+]([O-])c1ccc2[nH]c3c(c2c1)CCCC3NC1CCN(CCc2ccccc2)CC1` (configuration not stated), for which the “plate-normalized OD600 growth” value reads like this: (temperature: 15°C, 48 h) 0.249; (temperature: 37°C, 24 h) 0.578.

Turning to `O=C(O)CSc1ccc(Br)cc1`, the “plate-normalized OD600 growth” value is, setting by setting: (temperature: 15°C, 48 h) 0.222; (temperature: 37°C, 24 h) 0.609.

On to `O=C1CCCc2c1nc(-c1ccccc1)n2O`, for which the “plate-normalized OD600 growth” value was 0.272 (temperature: 15°C, 48 h) and 0.662 (temperature: 37°C, 24 h).

In the case of `Cc1nnc(Sc2ccc(C=O)o2)s1`, the “plate-normalized OD600 growth” value runs as follows: (temperature: 15°C, 48 h) 0.227; (temperature: 37°C, 24 h) 0.604.

With `COc1cc(OC)cc(C(=O)Nc2cccc(C)c2C)c1`, the “plate-normalized OD600 growth” value (temperature: 15°C, 48 h) was 0.253 and the “plate-normalized OD600 growth” value (temperature: 37°C, 24 h) is 0.63.

Regarding `O=C(/C=C/c1ccc(-c2cc(Cl)ccc2Cl)o1)c1ccco1`, the “plate-normalized OD600 growth” value (temperature: 15°C, 48 h) amounted to 0.25 and the “plate-normalized OD600 growth” value (temperature: 37°C, 24 h) worked out at 0.612.

`CC1CCC2(CC1)C(C#N)C(=O)NC(=O)C2C#N` (configuration not stated): the “plate-normalized OD600 growth” value (temperature: 15°C, 48 h) came to 0.244 and the “plate-normalized OD600 growth” value (temperature: 37°C, 24 h) came to 0.615.

`CN1CCCN(Cc2cc(F)ccc2F)CC1`: the “plate-normalized OD600 growth” value (temperature: 15°C, 48 h) was determined as 0.273 and the “plate-normalized OD600 growth” value (temperature: 37°C, 24 h) is 0.623.

Turning to `Fc1ccccc1OCCSc1ncnc2nc[nH]c12`, the “plate-normalized OD600 growth” value (temperature: 15°C, 48 h) worked out at 0.258 and the “plate-normalized OD600 growth” value (temperature: 37°C, 24 h) was found to be 0.613.

Turning to `N#CC1=C(N)N2C(=C(C#N)C1c1c(F)cccc1Cl)Sc1ccccc12` (configuration not stated), the “plate-normalized OD600 growth” value reads like this: (temperature: 15°C, 48 h) 0.27; (temperature: 37°C, 24 h) 0.622.

As for `N#CC1=C(N)Oc2cc(N)ccc2C1c1ccc(Br)s1` (configuration not stated), the “plate-normalized OD600 growth” value runs as follows: (temperature: 15°C, 48 h) 0.262; (temperature: 37°C, 24 h) 0.636.

Regarding `O=C(Nc1nc(/C=C/c2ccccc2)[nH]c(=O)n1)NS(=O)(=O)c1ccccc1Cl`, the “plate-normalized OD600 growth” value by setting is: (temperature: 15°C, 48 h) 0.249; (temperature: 37°C, 24 h) 0.587.

As for `Cc1cc([N+](=O)[O-])nn1CC(=O)NCC(C)C`, the “plate-normalized OD600 growth” value was 0.264 (temperature: 15°C, 48 h) and 0.617 (temperature: 37°C, 24 h).

For the compound `Cc1cc(C)c(S(=O)(=O)Nc2cc(C)on2)c(C)c1`, the “plate-normalized OD600 growth” value (temperature: 15°C, 48 h) amounted to 0.243 and the “plate-normalized OD600 growth” value (temperature: 37°C, 24 h) amounted to 0.612.

Turning to `CCCCOC(=O)Nc1nnc(CCc2ccccc2)s1`, the “plate-normalized OD600 growth” value reads like this: (temperature: 15°C, 48 h) 0.265; (temperature: 37°C, 24 h) 0.623.

In the case of `COc1cccc(OC)c1C(=O)N1CCN(Cc2cccc([N+](=O)[O-])c2)CC1`, the “plate-normalized OD600 growth” value reads like this: (temperature: 15°C, 48 h) 0.266; (temperature: 37°C, 24 h) 0.645.

Turning to `Brc1ccc(CN2CCN(Cc3ccc4c(c3)OCO4)CC2)s1`, the “plate-normalized OD600 growth” value by setting is: (temperature: 15°C, 48 h) 0.262; (temperature: 37°C, 24 h) 0.639.

Consider `CC(=O)Nc1ccc(S(=O)(=O)N2CCCC(CO)C2)cc1` (configuration not stated), for which the “plate-normalized OD600 growth” value by setting is: (temperature: 15°C, 48 h) 0.29; (temperature: 37°C, 24 h) 0.63.

As to `O=C(c1ccc([N+](=O)[O-])o1)N1CCN(c2cccc(Cl)c2)CC1`, the “plate-normalized OD600 growth” value runs as follows: (temperature: 15°C, 48 h) 0.212; (temperature: 37°C, 24 h) 0.611.
